Mtb hypoxia rep – reduces hypoxia-regulated biosensor signal in M. tuberculosis; fluorescence inhibition, % (test concentration not listed); M. tuberculosis hypoxia-regulated fluorescent reporter, fluorescence; 300,000 compounds, 0.1% hits; in the data active = fluorescence inhibition mostly above about 23%, no sharp cut-off; inactive = mostly below about 17%
FBA Mtb inh – Mtb fructose-bisphosphate aldolase inhibition; purified M. tuberculosis FBA, fluorescence read-out; AID 588726; P9WQA3; inhibition, % at 1 µM; 360,000 compounds, 2.3% hits; in the data active = inhibition above about 27%;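 also: 0% = vehicle and 100% = reference inhibitor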
Target sequence (P9WQA3 whole entry, looked up): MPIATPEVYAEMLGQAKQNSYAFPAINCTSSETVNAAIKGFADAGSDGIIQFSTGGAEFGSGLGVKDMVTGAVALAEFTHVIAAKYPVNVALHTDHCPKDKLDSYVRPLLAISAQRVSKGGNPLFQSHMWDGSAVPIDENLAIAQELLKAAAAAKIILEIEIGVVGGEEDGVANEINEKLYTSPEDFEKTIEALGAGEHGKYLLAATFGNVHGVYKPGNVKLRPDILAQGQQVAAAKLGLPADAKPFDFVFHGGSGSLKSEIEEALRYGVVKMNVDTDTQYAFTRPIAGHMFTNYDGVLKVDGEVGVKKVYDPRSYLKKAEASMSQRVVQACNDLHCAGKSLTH
GDH-TPI counter – counter-screen for M. tuberculosis FBA inhibitors: GDH-TPI coupled enzymes | GDH-TPI coupled enzyme counterscreen, NADH absorbance | 360,000 compounds, 1.2% hits | inhibition, % at 4.8 µM; in the data active = inhibition above about 30%;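 also: 0% = DMSO wells and 100% = wells lacking the enzyme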
Mtb UGM inh – inhibitors of M. tuberculosis UDP-galactopyranose mutase. 320,000 compounds, 0.06% hits. purified UGM, fluorescence polarization probe displacement. P9WIQ1. inhibition, % at 10 µM. AID 504406; in the data active = inhibition above about 10%, passing the limit was not always enough
Rv3671c inh – inhibitors of M. tuberculosis serine protease Rv3671c | P9WHR9 | inhibition, % at 5.96 µM | 320,000 compounds, 0.048% hits | AID 2606; in the data active = inhibition above about 38%;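 also: extracellular domain of Rv3671c used as enzyme; 0% = enzyme with DMSO and 100% = no enzyme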
FadD28 binding – blocks FadD28 binding to the bisubstrate probe | fluorescence polarization | inhibition, % at 12.5 µM | 360,000 compounds, 0.22% hits; in the data active = inhibition above about 8.5%, passing the limit was not always enough
* hit, by the source's call; x = no result shown; + = active, no number. Sampled rows, rich in hits. Any-hit rate of the full collection: about 3.5%.

SMILES	Mtb hypoxia rep	FBA Mtb inh	GDH-TPI counter	Mtb UGM inh	Rv3671c inh	FadD28 binding
COC(=O)CNC(=O)c1ccc(=O)oc1	x	9	63*	-2	12	0
CC(C)C(=O)Nc1cc(-c2nc3ncccc3o2)ccc1Cl	16	6	6	-1	1	-5
CC(C)NC(=S)N(C)C1(c2ccccc2Cl)CCCCC1=O (stereo not given)	7	0	-5	-7	-19	-6
COc1ccc(CCNC(=O)CSc2nnc(CNc3ccc(Cl)cc3)o2)cc1OC	4	-1	-15	1	1	-5
O=C(NC(=S)Nc1cc([N+](=O)[O-])ccc1O)c1ccc2c(c1)OCO2	5	-1	21	0	11	13*
COC(=O)C1=C(C(=O)OC)[C@]2(C3CC=CCNC(Cc4ccccc4)C(=O)N3Cc3ccccc3)C=CC1O2 (stereo not given in full)	6	x	x	x	x	x
Cc1cc(C)n(CCC(=O)NN=Cc2ccc(O)cc2)n1	14	x	x	x	x	x
Cc1ccccc1-n1nc2c(c1NC(=O)/C=C\c1ccc3c(c1)OCO3)CSC2	4	2	32*	1	-24	-3
Nc1ccc2nc(-c3cccs3)[nH]c2c1	3	+	29	-2	0	-3
CC(=NNC(=O)c1ccc(Br)o1)C(C)C	16	x	x	x	x	x
NC(=O)C1CCN(C(=O)c2ccc3nc(-c4ccccc4)c(-c4ccccc4)nc3c2)CC1	7	66*	24	0	0	-1
CCc1nc2sc3ccccc3c(=O)c2c(=O)n1Cc1ccc(OC)cc1	4	-3	34*	0	-4	-4
CC(=O)Nc1cc2c3c(cccc3c1)-c1ccccc1-2	8	140*	12	x	x	-2
CC(=O)c1ccc(N2CCN(C(=O)C3CCCN(c4ncnc5c4nc4n5CCCCC4)C3)CC2)cc1 (stereo not given)	5	3	31*	0	5	-2
Cc1c(CC(=O)O)c(=O)oc2cc(OCc3nn[nH]n3)ccc12	-1	+	11	-2	-1	-1
O=C1NN(c2ccc(Cl)cc2)C(=O)/C1=C\c1ccc(-c2cccc(C(=O)O)c2)o1	2	-13	7	x	x	23*
O=S(c1ccccc1O)S(=O)c1ccccc1O (stereo not given)	0	2	-2	x	x	28*
O=C(COc1ccc(Br)cc1Cl)NC1CCN(Cc2ccccc2)CC1	2	-1	3	-2	-1	-2
Cc1cc(C)nc(SCC(=O)NN=C/C(Br)=C/c2ccccc2)n1	4	x	x	x	x	x
O=C(O)c1cc(N/N=C/c2c(O)ccc3ccccc23)ccc1Cl	x	2	7	1	-1	20*
C=CCOC(=O)C1=CC(c2cn(C(C)=O)c3ccccc23)CC(OCc2ccc(CO)cc2)O1 (stereo not given)	5	x	x	x	x	x
CCc1c(C)c(C#N)c2nc3ccccc3n2c1NCCN(C)C	13	9	1	1	2	-4
CN(CC(=O)Nc1cccc(F)c1)C(=O)Cn1c(=O)cnc2ccccc21	0	0	6	-1	-2	55*
CN1CCc2c1nc1ccccc1c2NC(=O)CN1CCCC1	0	26	7	-1	2	1
Cc1onc(-c2ccccc2Cl)c1C(=O)Nc1ccc(-c2cn3cccnc3n2)cc1	-7	+	31*	-2	-13	-6
SMILES	Mtb hypoxia rep	FBA Mtb inh	GDH-TPI counter	Mtb UGM inh	Rv3671c inh	FadD28 binding
O=c1c2c3nc4ccccc4nc3n(CCN3CCOCC3)c2ncn1CCN1CCOCC1	-1	22	34*	x	x	-1
CCOc1ccc(NC2OC(C)C(O)C(O)C2O)c([N+](=O)[O-])c1 (stereo not given)	12	112*	7	-3	0	0
CC(C)Cn1cc(C(=O)N2CCC3(CC2)OCCO3)c2c3ccccc3n(C)c2c1=O	1	37*	11	-2	2	2
CC1(C)CC(=O)C2=C(C1)c1c(ccc3ccccc13)NC2c1ccc(C(=O)O)cc1 (stereo not given)	2	+	6	-2	-1	-2
COc1ccc(-c2cc(C(=O)NCCCN3CCCC3=O)c3ccccc3n2)cc1	-5	69*	16	0	9	0
COc1cc2c(cc1OC)C1=NC(=O)CN1C(SCc1ccccc1C)=N2	13	27*	9	-4	-3	-5
CC(=O)n1cc(C2C=C(C(=O)N3CCOCC3)OC(OCc3ccc(CO)cc3)C2)c2ccccc21 (stereo not given)	2	x	x	x	x	x
O=C(CSc1nnc(CNc2ccc(Cl)cc2)o1)Nc1nc2c(s1)CCCC2	-9	2	13	1	5	15*
O=C(CCN1C(=O)C(=Cc2ccc3c(c2)OCO3)SC1=S)NNC(=O)c1cccnc1	-4	x	x	x	x	x
O=C(COc1ccccc1)NCc1ccccc1	x	2	-7	0	-7	x
COc1cc(/C=C2\SC(N)=NC2=O)ccc1OCC(=O)Nc1ccccc1C	57*	0	24	0	-21	-2
